# Source: PubChem (The Scripps Research Institute Molecular Screening Center)
# An excerpt weighted towards active compounds, which were near 4.1% of everything screened.
# hcDAF12 agonist: H. contortus DAF-12 nuclear receptor activators, primary screen, cell-based, luminescence, HEK293, lit1-tk-luc reporter; 370,000 tested, 1.4% active; AID 652067, 2013; activation, % at 6.8 µM; HEK293 hcDAF-12 lit1-tk-luc reporter; 0% DMSO, 100% Δ7-dafachronic acid;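 active means activation above the mean of all tested compounds plus 3 SD, cut at about 5.5% in these data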;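 further: 100% = response to 3 µM Δ7-dafachronic acid high control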
# DAX1 inh-1: DAX1 (NR0B1) inhibitors on StAR promoter, primary screen, cell-based, luminescence, SF-1 (NR5A1), full-length DAX-1; HEK293T StAR-luciferase reporter, SF-1/DAX-1 repression relief; inhibition, % at 6.8 µM; 370,000 tested, 1.1% active; AID 652010, 2013;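 active means inhibition above the mean over all tested compounds plus 3 SD, cut at about 3.6% in these data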;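 further: 0% = DAX-1 cells with DMSO and 100% = cells lacking DAX-1 with DMSO; higher inhibition means more luminescence from relief of DAX-1 repression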
# hgDAF-12 ag: H. glycines DAF-12 receptor agonists, primary screen, cell-based, luminescence, HEK293, GAL4 fusion, UAS-luciferase | AID 687014, 2013 | activation, % at 6.8 µM | HEK293 GAL4-hgDAF12 UAS-luciferase reporter, agonist luminescence; normalized to butyrate control | Nuclear hormone receptor DAF-12 (Heterodera glycines), GAL4 fusion | 370,000 tested, 1.8% active;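 active means activation above a cutoff set at the mean of all screened compounds plus 3 SD, cut at about 10% in these data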;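 further: 0% = DMSO wells and 100% = sodium butyrate wells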
# DAX1 inh-2: DAX1 (NR0B1) inhibitors, primary screen, cell-based, HEK293, Gal4-DAX1, luciferase luminescence; HEK293 Gal4-DAX1 luciferase reporter; AID 504766, 2011; inhibition, % at 6.75 µM; Nuclear receptor subfamily 0 group B member 1 (Homo sapiens), P51843; 340,000 tested, 0.99% active;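 active means inhibition above the mean over all tested compounds plus 3 SD, cut at about 4.2% in these data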;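 further: 0% = DAX1-transfected cells with DMSO and 100% = empty-vector control cells with DMSO; inhibition shows as a rise in luminescence from relieved DAX1 repression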
# Target sequence (P51843 207-470 limits assumed): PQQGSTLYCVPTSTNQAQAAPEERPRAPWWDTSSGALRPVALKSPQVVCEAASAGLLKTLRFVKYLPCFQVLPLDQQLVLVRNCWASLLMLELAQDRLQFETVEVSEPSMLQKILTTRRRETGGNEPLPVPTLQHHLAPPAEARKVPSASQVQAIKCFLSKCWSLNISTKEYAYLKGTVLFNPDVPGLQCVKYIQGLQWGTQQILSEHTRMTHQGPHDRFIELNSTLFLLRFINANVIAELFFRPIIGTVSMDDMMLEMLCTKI
# ssDAF12 agonist: S. stercoralis DAF-12 nuclear receptor activators, primary screen, cell-based, luminescence, HEK293, GRIP1 co-expression, lit1-tk-luc; 370,000 tested, 1% active; Nuclear hormone receptor DAF-12 (Strongyloides stercoralis); activation, % at 6.8 µM; HEK293 ssDAF-12/GRIP1 lit1-tk-luc reporter; % of 3 µM dafachronic acid response;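 active means activation above the mean over all tested compounds plus 3 SD, cut at about 0.9% in these data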;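 further: 0% = DMSO-only wells and 100% = 3 µM delta7-dafachronic acid wells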
# Active calls of the source: *; nt = no result given.
SMILES,hcDAF12 agonist,DAX1 inh-1,hgDAF-12 ag,DAX1 inh-2,ssDAF12 agonist
CC1(C)Oc2ccc(NC(=O)c3ccco3)cc2O1,3,2,11*,3,0
Cc1sc2nc(-c3cccnc3)nc(Cl)c2c1-c1ccccc1,-4,0,3,4.3*,-1
Fc1ccc2cc(C3=CCCCC3)ncc2c1,-2,0,-1,nt,-1
CCN(Cc1ccccc1)S(=O)(=O)c1cc(C(=O)NC2CCCCCC2)ccc1OC,0,-1,-4,-2,-2
Cc1ccc(S(=O)(=O)N2CCC(C(=O)Nc3nnc(-c4ccc(F)cc4)s3)CC2)cc1,6.5*,0,0,1,-1
CC[C@@H](CCCCCC#N)CCC(=O)N(c1ccccc1)c1ccccc1,-4,-2,-6,nt,-2
CN(Cc1ccccc1)C(=O)c1ccc2nc([C@@H]3O[C@H](CO)[C@H](O)[C@H](O)[C@H]3O)[nH]c2c1,1,2,1,nt,-1
Nc1nnc(SCC(=O)c2ccc3ccccc3c2)s1,3,3,10,1,1.1*
CSc1nc(-c2ccc(Cl)cc2)c(C#N)c(=O)n1C,-1,-1,1,-1,-2
COc1ccc2c(-c3cc4ccc(OCc5ccc(F)cc5)cc4oc3=O)cc(=O)oc2c1,0,0,1,-1,-2
Cc1ccc(-c2csc(NC(=O)COC(=O)c3cccc(S(=O)(=O)N4CCOCC4)c3)n2)cc1,1,3.6*,7,nt,-1
Nc1ncnc2c1ncn2[C@@H]1O[C@H](C(=O)N2CCC[C@@H]2C(=O)OCc2ccccc2)[C@@H](O)[C@H]1O,-1,-1,12*,nt,-1
O=C(N/N=C\c1ccc(Oc2ccccc2)cc1)c1csnn1,1,2,11*,5.4*,0
CCC1(C)NC(C(=O)O)Cc2c1[nH]c1ccccc21 (stereo unspecified),4,0,2,-1,1.7*
COc1cccc(-c2nc(-c3ccc4c(c3)NC(=O)CO4)cs2)c1,1,0,11*,4,-1
O=C(Cc1ccccc1[N+](=O)[O-])N1CCc2ccccc2C1,4,1,11*,0,1.1*
Nc1[nH]nc2nc3ccccc3cc12,3,1,3,1,-1
CC(=O)Nc1ccc(N=Cc2c(O)c(C(=O)Nc3ccccc3)cc3ccccc23)cc1,4,1,1,nt,2.1*
Cc1ccccc1CS(=O)(=O)Cc1ccc(C(=O)Nc2ccc(F)cc2F)o1,-2,-2,-3,nt,-1
CCCCn1c(N)c(N(CC(C)C)C(=O)c2cccc(S(=O)(=O)N(C)c3ccccc3)c2)c(=O)[nH]c1=O,0,1,-3,0,-1
CCOC(=O)c1cnc(SC)nc1N,-1,0,1,0,-1
O=C(Cn1cnc2ccccc2c1=O)N1CCN(S(=O)(=O)c2ccc(F)cc2)CC1,1,3.6*,-1,0,-1
Cc1cccc(N2CCN(C(=O)c3cc(S(=O)(=O)N(C)C)ccc3Cl)CC2)c1C,-4,nt,-2,nt,-2
Cc1ccc2nc(SCC(=O)c3cc(C)n(C)c3C)[nH]c2c1,-1,0,0,0,0
CCN(C(=O)COC(=O)Cc1c[nH]c2ccccc12)C1CCS(=O)(=O)C1 (stereo unspecified),6.1*,0,2,0,1.2*
SMILES,hcDAF12 agonist,DAX1 inh-1,hgDAF-12 ag,DAX1 inh-2,ssDAF12 agonist
c1ccc2cc(Cn3ccc4ccc(-c5ccc6cc[nH]c6c5)cc43)ccc2c1,3,-1,0,nt,1.2*
CN(c1ccc(C(=O)NCCc2ccccc2)cc1)S(C)(=O)=O,5,4.4*,9,0,0
COC(=O)[C@H](C(C)C)N1Cc2nnn(Cc3ccccc3)c2-c2cc(F)ccc2S1(=O)=O,-1,0,2,nt,-2
CC(C)(C)C(=O)Nc1nc(-c2ccccc2)ns1,4,3,6,1,0
Cc1ccc(NC(=O)c2ccc(Nc3ccccc3F)nc2)cc1,2,0,5,0,1.2*
CC(C)[C@@H]1CC2=C(C(=O)OC(C)(C)O2)[C@H](CCc2ccccc2)O1,-1,0,-1,nt,-1
COC(=O)C1(C(=O)OC)C[C@H](/C=C/c2ccccc2)N(Cc2ccccc2OC)[C@@H]1c1ccccc1,-1,3.9*,1,nt,-1
COc1ccc(CN(CCN2CCOCC2)C(=O)c2cc(F)ccc2C)cc1OC,0,0,0,nt,-2
C[C@H]1C2CC(OC(=O)NCCCc3ccccc3)C(C2)[C@H]2CCCCN21 (stereo partly specified),-1,1,6,nt,0
Cc1cc(NC(=O)c2cc(C)on2)no1,3,-1,0,0,0
CC(=O)c1ccc(NC(=S)NCc2cccnc2)cc1,-1,-2,-2,6.1*,-2
Cc1ccc(C)c(NC(=S)NCCCN2CCOCC2)c1,-1,1,3,0,0.9*
Nc1[nH]c2cc(Cl)ccc2c1C(=O)N1CCOCC1,4,1,1,nt,0
O=S1(=O)c2c(cccc2N2CCC[C@H]2CO)O[C@@H]2CCN1C2,-1,0,-2,nt,-1
CC1(C)CC(=O)C=C(Nc2ccccc2NC(=O)c2cccc(F)c2F)C1,0,-1,2,nt,-1
CC(=O)c1csc(-c2ccccc2)n1,-1,0,0,5.4*,-1
COC(=O)CC1C(=O)NCCN1C(=S)Nc1ccc(F)cc1 (stereo unspecified),1,0,2,5.2*,-1
CCc1nc2c(OCc3ccccc3C)cccn2c1N(C)C(=O)c1ccco1,0,2,-3,nt,-1
Cc1[nH]nc(SCC(=O)NC(C)c2ccccc2)c1[N+](=O)[O-] (stereo unspecified),-2,0,2,4.3*,-2
COc1cc(/C=N/NC(=O)c2ccoc2C)cc(OC)c1OC,2,2,8,1,-1
COCc1cc(C)nc(SCc2ccc([N+](=O)[O-])cc2)c1C#N,-2,0,-3,4.6*,-1
O=C(O)[C@H](Cc1ccccc1)N1Cc2ccccc2C1=O,2,1,1,1,-1
CCCc1cc(=O)oc2cc(OCC(=O)N3CCC(C(N)=O)CC3)ccc12,0,-1,0,6.3*,-1
C(=N\N1CCN(c2ccccn2)CC1)/c1ccco1,-2,0,2,-1,-1
CSc1nnc(N2C(=O)C(O)=C(C(=O)c3ccco3)C2c2ccc(F)cc2)s1 (stereo unspecified),4,4.2*,8,1,-1
